Data as given in PubChem BioAssay.
The source made the active and inactive calls.

What was measured:
Albumin (Bos taurus) = Albumin (Bos taurus) (UniProt P02769); assay: compounds binding labelled BSA control protein – biochemical, small-molecule microarray, Alexa647 label, 635/667 nm fluorescence, artefact control for SMM control protein annotation, profiling panel (AID 1118); conditions: BSA-A647 binding, fluorescence 635 nm, higher = more signal;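 further: score merges 667 nm emission intensity and signal-to-noise per printed compound spot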
Albumin (Bos taurus), sequence (P02769 whole entry, looked up): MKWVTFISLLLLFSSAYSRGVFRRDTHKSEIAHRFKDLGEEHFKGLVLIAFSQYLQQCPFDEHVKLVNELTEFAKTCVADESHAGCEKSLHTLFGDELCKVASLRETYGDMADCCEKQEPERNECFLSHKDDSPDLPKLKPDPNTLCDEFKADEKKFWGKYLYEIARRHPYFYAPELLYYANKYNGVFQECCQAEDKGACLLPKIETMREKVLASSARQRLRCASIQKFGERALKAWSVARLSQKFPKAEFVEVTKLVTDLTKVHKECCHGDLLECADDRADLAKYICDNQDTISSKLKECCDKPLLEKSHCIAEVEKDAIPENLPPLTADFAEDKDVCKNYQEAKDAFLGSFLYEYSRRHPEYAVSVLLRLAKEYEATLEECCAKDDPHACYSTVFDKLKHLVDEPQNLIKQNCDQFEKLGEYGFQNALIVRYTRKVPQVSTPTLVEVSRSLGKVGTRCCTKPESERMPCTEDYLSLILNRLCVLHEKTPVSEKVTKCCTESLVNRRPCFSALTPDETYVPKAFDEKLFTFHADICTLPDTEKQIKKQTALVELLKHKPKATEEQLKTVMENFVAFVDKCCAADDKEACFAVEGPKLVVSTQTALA

[1] = probe aXIP binding to arrayed compounds – biochemical, NeuroSMM set, 635/667 nm fluorescence, primary screen (AID 1119); conditions: small-molecule microarray, higher = more signal, called active from +8 up or from −8 down;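 further: probe is the protein aXip251-270 applied at 1 µg/mL to compound-printed slides; binding of probe to printed compounds measured as 667 nm fluorescence plus signal to noise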
[2] = probe aNOTCH3 binding on compound microarray – biochemical, small-molecule microarray, 635/667 nm fluorescence, primary screen (AID 1120); conditions: higher = more signal;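 further: probe is a biotin-tagged antibody raised against NOTCH3 rather than NOTCH3 protein; score merges spot fluorescence near 667 nm with spot signal to noise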
[3] = probe aNOTCH2 binding on compound microarray – biochemical, small-molecule microarray, 635/667 nm fluorescence, primary screen (AID 1121); conditions: higher = more signal;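 further: score merges feature fluorescence read at 667 nm with its signal to noise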
[4] = biological target: Carbonic anhydrase 2 (Homo sapiens) (UniProt P00918); assay: compounds binding carbonic anhydrase 2 – biochemical, small-molecule microarray, Alexa647-labelled CAII, profiling panel (AID 1122); conditions: CAII-A647 binding fluorescence, higher = more signal
[5] = COS7 lysate on small-molecule microarray, probe aHis, 635 nm (AID 1123); conditions: COS7 cell lysate, fluorescence, higher = more signal;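 further: z-score combines 667nm fluorescence intensity with signal-to-noise per printed compound spot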
[6] = probe aLAP1 signal on lysate-treated microarray – cell lysate, small-molecule microarray, COS7 lysate, primary screen (AID 1124); conditions: probe aLAP1, fluorescence, higher = more signal;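 further: lysate comes from COS7 cells expressing LAP1 and is applied at 0.3 µg/mL; score merges spot fluorescence near 667 nm with signal-to-noise over triplicate slides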
Sam68 (KHDRBS1) = assay: compounds binding KHDRBS1 protein – biochemical, small-molecule microarray, 635 nm fluorescence, primary screen (AID 1125); conditions: higher = more signal;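 further: score merges 667 nm channel intensity with signal to noise over triplicate slides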
[7] = test system: Chordin-like protein 2 (CHRDL2); assay: compounds binding chordin-like 2 – biochemical, small-molecule microarray, 635 nm fluorescence, primary screen (AID 1126); conditions: fluorescence 635 nm, higher = more signal;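 further: printed compound slides probed with Chrdl2 protein at 4 µg/mL for 1 h at 4 C; score merges 667 nm emission intensity with signal to noise over three replicate slides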
[8] = biological target: Concanavalin-A (Canavalia ensiformis) (UniProt P02866); assay: compounds binding concanavalin A lectin – biochemical, small-molecule microarray, Alexa647 label, 635 nm, artefact control for SMM control protein annotation, primary screen (AID 1127); conditions: ConA-A647 binding fluorescence, higher = more signal;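 further: z combines 667 nm emission intensity with signal-to-noise across three replicate slides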
Concanavalin-A (Canavalia ensiformis), sequence (P02866 whole entry, looked up): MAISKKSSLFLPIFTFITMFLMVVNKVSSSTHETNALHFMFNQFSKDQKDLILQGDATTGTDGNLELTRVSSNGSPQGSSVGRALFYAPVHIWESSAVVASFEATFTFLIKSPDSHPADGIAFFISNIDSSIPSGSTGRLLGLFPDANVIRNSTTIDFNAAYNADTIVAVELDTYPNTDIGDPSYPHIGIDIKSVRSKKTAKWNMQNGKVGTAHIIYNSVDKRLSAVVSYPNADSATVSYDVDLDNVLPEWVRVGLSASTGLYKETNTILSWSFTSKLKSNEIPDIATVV

Row | SMILES | composite z-score (Albumin (Bos taurus)) | composite Z-score [1] | composite z-score [2] | composite z-score [3] | composite z-score [4] | composite z-score [5] | composite z-score [6] | composite z-score (Sam68 (KHDRBS1)) | composite z-score [7] | composite z-score [8]
1 | CN(C)C(=O)[C@]1(Cc2ccccc2N=[N+]=[N-])N=C(c2ccc(OCCCO)cc2)O[C@@H]1c1ccccc1CN=[N+]=[N-] | 0.828 | -0.136 (inactive) | 0.473 | -0.0349 | 0.684 | 2.53 | 0.635 | 1.3 | -0.21 | 0.875
2 | O=C1O[C@H](c2ccccc2)[C@H](c2ccccc2)N2[C@H]1[C@@H](C(=O)N1CCCCCCC1)[C@]1(C(=O)Nc3ccccc31)[C@H]2c1ccc(O)cc1 | 0.052 | 8.41 (active) | 2.34 | 1.24 | 0.764 | 4.65 | 1.65 | 1.31 | 1.71 | 1.17
3 | COC(=O)[C@@]1(Cc2ccc(OC)cc2)[C@H]2c3cc(C(=O)N(C)C)n(Cc4cc(C)n(C)n4)c3C[C@H]2CN1C(=O)c1ccccc1 | 0.19 | 0.638 (inactive) | 0.166 | 0.0736 | 0.88 | 3.4 | 0.898 | 1.06 | -0.285 | -0.307
4 | C[N+](C)(C)CCCC[C@@H]1NC(=O)[C@H]2C[C@@H](C(=O)NCCCCCCN)[C@@H](c3cccc(OCCO)c3)N2C1=O | 0.149 | 0.514 (inactive) | 0.536 | 0.198 | 0.752 | 2.07 | 1.04 | 1.3 | 0.886 | 0.936
5 | COc1ccc([Si](C)(C)[C@@H]2[C@@H](CC(=O)N(CCO)Cc3ccccc3)O[C@]3(C(=O)N(Cc4ccc(N5CCOC5=O)cc4)c4ccccc43)[C@H]2C)cc1 | -0.697 | 0.516 (inactive) | -0.063 | -0.175 | 0.469 | 1.35 | -0.211 | 0.951 | 0.697 | 1.08
6 | COC(=O)[C@@]1(Cc2ccc(OC)cc2)[C@H]2c3cc(C(=O)N4CCCC4)n(Cc4ccc(C)o4)c3C[C@H]2CN1C(=O)c1ccccc1 | 0.963 | -0.282 (inactive) | 0.74 | 0.0489 | 0.614 | 1.23 | 0.0793 | 0.762 | -0.425 | 0.88
7 | C#CCOC(=O)N[C@H](C=CCCCC)c1ccccc1 | 1.02 | 0.33 (inactive) | 0.0077 | 0.0964 | 0.88 | 3.67 | 0.711 | 0.199 | -0.0017 | 0.0429
8 | [N-]=[N+]=Nc1ccccc1[C@H]1OC(c2ccc(OCCCO)cc2)=N[C@@]1(Cc1ccccc1)C(=O)NCc1ccccc1 | 0.713 | 1.76 (inactive) | 0.256 | -0.0714 | 0.497 | 1.46 | 0.112 | 1.31 | 0.125 | 1.02
9 | CC(C)CNC(=O)[C@@]1(c2ccc([N+](=O)[O-])cc2)CC(=O)N(C(C)C)[C@@H]1c1ccc(CO)cc1 | 0.1 | 1 (inactive) | -0.273 | -0.161 | 0.735 | 1.59 | 0.664 | 0.3 | -2.39 | 0.0801
10 | COCCOC(=O)N1C(=O)[C@@]2(c3ccccc31)[C@H](c1ccccc1OCCO)N1[C@H](c3ccccc3)[C@H](c3ccccc3)OC(=O)[C@H]1[C@@H]2C(=O)N1CCc2cc(OC)c(OC)cc2C1 | -0.274 | 0.511 (inactive) | 0.0833 | -0.0176 | 0.335 | 0.51 | 0.0553 | 1.27 | 0.475 | 1.18
11 | [N-]=[N+]=NCc1ccccc1C[C@]1(C(=O)NCCN2CCOCC2)N=C(c2ccc(OCCCO)cc2)O[C@H]1c1ccccc1 | 0.528 | 0.356 (inactive) | 0.408 | -0.126 | 0.668 | 1.78 | 0.488 | 1.3 | -1.03 | 0.885
12 | COc1ccc([Si](C)(C)[C@@H]2[C@@H](CCO)O[C@]3(C(=O)N(Cc4ccc(N5C(=O)c6ccccc6Oc6ccccc65)cc4)c4ccccc43)[C@H]2C)cc1 | 0.0104 | 0.441 (inactive) | -0.0984 | -0.106 | -0.104 | 0.232 | -0.398 | -0.345 | -0.968 | 0.187
13 | C=C(/C(=C/C[C@@H](OC(=O)c1ccncc1)c1ccccc1OCCO)c1cnc2ccccc2c1)C(C)C | 0.635 | 0.718 (inactive) | 0.306 | 0.0002 | 0.935 | 1.5 | 0.497 | 1.3 | 1.45 | 1.19
14 | [N-]=[N+]=NCc1ccccc1C[C@]1(C(=O)NCCN2CCOCC2)COC(c2ccc(OCCCO)cc2)=N1 | 0.854 | 0.689 (inactive) | 0.116 | -0.106 | 0.353 | 2.31 | 1.47 | 1.29 | -0.519 | 0.0927
15 | COc1ccc(C#Cc2ccc3c(c2)[C@]2(C(=O)N3)[C@H](c3ccc(OCCO)cc3)N3[C@H](c4ccccc4)[C@H](c4ccccc4)OC(=O)[C@H]3[C@@H]2C(=O)N2CCN(c3ncccn3)CC2)cc1 | 0.716 | -0.912 (inactive) | -0.156 | -0.157 | 0.39 | 0.873 | 0.324 | 0.514 | -0.233 | 1.04
16 | COC(=O)C(CC#Cc1ccc2c(c1)[C@]1(C(=O)N2)[C@H](c2ccc(O)cc2)N2[C@H](c3ccccc3)[C@H](c3ccccc3)OC(=O)[C@H]2[C@@H]1C(=O)O)C(=O)OC | 0.587 | 0.877 (inactive) | 0.18 | -0.0891 | 0.766 | 1.07 | 0.308 | 0.318 | -0.3 | 0.819
17 | CC(C)(C)OC(=O)CC[C@]1(C(=O)O)COC(c2ccc(OCCCO)cc2)=N1 | 0.374 | -0.0004 (inactive) | 0.102 | -0.0966 | 0.803 | 1.11 | -0.156 | -1.05 | -1.92 | 0.135
18 | CC(C)CN1C(=O)[C@@]2(Cc3ccccc31)c1ccccc1C(=O)N(Cc1ccccc1)[C@H]2c1ccc(CO)cc1 | 0.488 | 0.671 (inactive) | -0.197 | -0.138 | 0.441 | 0.179 | 0.254 | -1.72 | -1.03 | -0.616
19 | O=C1O[C@@H](c2ccccc2)[C@@H](c2ccccc2)N2[C@@H](c3ccc(O)cc3)[C@]3(C(=O)Nc4ccc(C#CC5(O)CCCCCC5)cc43)[C@@H](C(=O)N3CCN(c4ncccn4)CC3)[C@H]12 | 0.77 | 0.95 (inactive) | -0.0558 | -0.123 | 0.604 | 1.87 | 0.333 | 1.31 | -0.106 | 1.13
20 | COCCCNC(=O)[C@@]1(Cc2ccccc2)COC(c2ccc(OCCCO)cc2)=N1 | 0.838 | 0.6 (inactive) | 0.0813 | -0.0307 | 0.739 | 3.02 | 0.77 | 1.31 | -0.554 | 0.825
21 | Cc1ccc(N2C(=O)c3ccccc3[C@](C)(C(=O)NC(C)C)[C@@H]2c2ccc(CO)cc2)nc1 | -0.546 | -1.02 (inactive) | -0.571 | -0.183 | 0.706 | 1.64 | -0.699 | -1.55 | -1.13 | -1.73
